Screening results deposited in PubChem by ICCB-Longwood Screening Facility, Harvard Medical School.
Mtb MenB inh: M. tuberculosis MenB inhibitors, primary screen, biochemical, absorbance; MenB enzyme assay, absorbance read-out; inhibition, % (no concentration beside the values); 100,000 tested, 0.43% active; in the data active = inhibition above about 21%, passing the limit was not always enough
PV pol inh: poliovirus RdRp elongation inhibitors, primary screen, biochemical, fluorescence polarization, total intensity. poliovirus polymerase elongation; hits give low values. 150,000 tested, 0.66% active. % elongation, % (compound at 16.7 µg/mL). Genome polyprotein (Poliovirus type 1 (strain Mahoney)), P03300; in the data active = % elongation below about 90%
Mtb MbtI inh: MbtI salicylate synthase inhibitors, primary screen, biochemical, fluorescence intensity; P9WFX0; purified MbtI enzyme, fluorescence intensity read-out; inhibition, % (concentration not given with the values); 100,000 tested, 0.89% active; in the data active = inhibition mostly above about 56%, no sharp cut-off; inactive = mostly below about 77%
Target sequence (P9WFX0 whole entry, looked up): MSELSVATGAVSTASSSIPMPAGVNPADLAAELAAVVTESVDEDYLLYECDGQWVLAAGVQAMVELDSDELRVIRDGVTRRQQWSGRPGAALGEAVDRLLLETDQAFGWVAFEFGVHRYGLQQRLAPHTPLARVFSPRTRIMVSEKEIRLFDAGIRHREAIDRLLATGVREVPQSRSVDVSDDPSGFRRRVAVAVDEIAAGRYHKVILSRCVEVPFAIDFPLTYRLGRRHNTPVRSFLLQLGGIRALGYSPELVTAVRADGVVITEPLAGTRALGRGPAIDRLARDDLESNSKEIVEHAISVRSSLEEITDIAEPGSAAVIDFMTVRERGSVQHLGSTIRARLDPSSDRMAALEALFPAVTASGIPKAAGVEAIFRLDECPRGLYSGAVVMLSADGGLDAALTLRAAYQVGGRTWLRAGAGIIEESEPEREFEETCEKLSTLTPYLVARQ
* = called active by the depositor; . = not tested or not shown. This is a sample that favours compounds with a hit; in the whole collection about 1.5% have one here.

SMILES | Mtb MenB inh | PV pol inh | Mtb MbtI inh
CCCSc1nc2ccc(S(=O)(=O)N3CCOCC3)cc2[nH]1 | -20 | 64* | 93*
CCN(CC)C(=S)C(=O)Nc1cc(C(F)(F)F)cc(C(F)(F)F)c1 | -26 | 86* | .
C1CCC(N2CCC(N3CCOCC3)CC2)CC1 | . | . | -10
c1coc(-c2nnc(-c3ccco3)nn2)c1 | -63 | 43* | 13
CCCCCCSc1nc(O)c(CC)c(=O)n1-c1ccccc1 | -30 | 101 | -2
COC(=O)N(c1ccccc1)P1(=S)OCCO1 | 37* | 96 | 102*
c1csc(-c2nc(SCC3COc4ccccc4O3)n[nH]2)c1 (stereo unspecified) | 10 | 103 | -298
COc1ccc2c(c1)-c1nc(/N=C/c3ccc(C)o3)sc1CC2 | -49 | 97 | 82*
CC1NC(=O)C(C#N)=C(SCc2ccccc2)S1 (stereo unspecified) | 0 | 105 | 11
Cc1csc(=O)n1CCC(=O)OC(C)C(=O)c1ccc(Br)cc1 (stereo unspecified) | 4 | 102 | 11
O=C1c2ccccc2C(=O)c2c1oc1c3c(ccc21)OCN(CCCN1CCOCC1)C3 | -14 | 86* | -3
COc1ccc(NC(=O)CCc2c(C)noc2C)cn1 | -23 | 104 | 1
CN1CC(=O)NC(=O)C1 | -4 | 84* | 32
CC(=O)c1ccc(NC(=O)C2=CC(c3ccc(C)cc3)=NS(=O)(=O)N2C)cc1 | . | 8.0* | .
Cc1ccccc1Nc1nc(N)nc(COC(=O)Cc2c[nH]c3ccccc23)n1 | -2 | 108 | -9
COc1ccccc1NC(=O)C1CCCC1 | -119 | 95 | -50
CC1Cc2ccccc2N1C(=O)c1ccc(Cl)cc1 (stereo unspecified) | -27 | 103 | -8
Cc1ccsc1C=Nc1ccc(OC(F)(F)F)cc1 | . | 102 | -10
COc1ccc(Cl)cc1NC1=NC2CS(=O)(=O)CC2S1 (stereo unspecified) | -17 | 99 | 63*
CC(=O)Nc1sc2c(c1-c1nsc(=O)o1)CCCC2 | -30 | 82* | .
CC(=O)c1ccc(NC(=O)C2=CC(c3ccc4c(c3)OCO4)=NS(=O)(=O)N2C)cc1 | . | 108 | .
CNc1sc(C(=O)c2cccs2)c(N)c1-c1nc2ccccc2s1 | -43 | 110 | 97*
CCC(=O)Nc1cc(C)c(O)c(-c2nc3cc(C)ccc3o2)c1 | -18 | 102 | -5
CCN1CCN(C(=O)C(C)Sc2nc3nn(-c4ccccc4)c(=O)c-3c3n2CCCCC3)CC1 (stereo unspecified) | -11 | 101 | 11
CCOc1cccc(NC(=O)C2CC(=O)N(C)C(=Nc3cccc(OC)c3)S2)c1 (stereo unspecified) | . | 106 | .
SMILES | Mtb MenB inh | PV pol inh | Mtb MbtI inh
Cc1ccc(C2=NS(=O)(=O)N(C)C(C(=O)Nc3sc4c(c3C(N)=O)CCCC4)=C2)cc1 | -67 | 94 | 58*
Cc1ccc(NC(=O)CNc2ccccc2)cc1Cl | -1 | 101 | 2
CNC(=O)c1ccsc1NC(=O)c1cccc(S(C)(=O)=O)c1 | -34 | 101 | -1
COC(=O)C(C)n1nnc2sc(-c3ccccc3)cc2c1=O (stereo unspecified) | . | 126 | .
OCC(CO)(CO)NC(=S)Nc1cc(Cl)cc(Cl)c1 | -8 | 105 | 26
CC(=O)N1C(=O)/C(=C2\SC(=S)N(C(C)C(=O)O)C2=O)c2ccccc21 (stereo unspecified) | 34* | 103 | 9
CC(C)CC1(C)OCC(C[N+]2(C)CCCCC2)O1 (stereo unspecified) | -23 | 100 | -176
CCS(=O)(=O)c1ccc2oc(CN3C(=O)S/C(=C\c4ccccc4Cl)C3=O)nc2c1 | -37 | 104 | 4
O=c1c(=Nc2ccccc2O)c(=O)c2ccccc12 | -8 | 95 | .
Cc1ccc(CNC(=O)c2cc(-c3ccccc3)n[nH]2)cc1 | 5 | 105 | 14
Cc1ccc2cc(C#N)c(N3CCCN(C(=O)C4CCCCC4)CC3)nc2c1 | 17 | 99 | 4
COc1ccc(-c2nc3scc(CCN)n3n2)cc1 | -13 | 102 | 5
CCS(=O)c1ccccc1C(=O)NCc1ccc(C)cc1 (stereo unspecified) | -28 | 100 | 100*
CC(C)C(=O)NCCc1c[nH]c2ccccc12 | -9 | 101 | -24
CCOCCCNC(=O)c1cc2c(-c3ccc(OC)c(OC)c3)nn(C)c2s1 | . | 100 | .
O=C(O)c1ccc(OC(F)F)cc1 | -16 | 102 | 1
Cc1nc(=O)c(-c2ccccc2)c(C)n1CCCN1CCOCC1 | -5 | 105 | -16
CCOc1ccc(C(=O)CSc2nnc(-c3ccco3)c(-c3ccco3)n2)cc1NC(=O)CC | 62* | 100 | 94*
COc1ccc(-c2ccc(CNCCN3CCOCC3)o2)cc1Cl | 33* | 99 | 3
COC(=O)COc1ccc(S(=O)(=O)Nc2ccc(C(F)(F)F)cc2)cc1 | 0 | 98 | -14
CCC(c1nnc(SCC(=O)NCCc2ccc(Cl)cc2Cl)o1)N(C)C (stereo unspecified) | -17 | 101 | 79*
CC(C)CNC(=O)C1CCCCC1C(=O)O (stereo unspecified) | -5 | 106 | .
CCc1ccc(NC(=O)Nc2cn(C)c(=O)c3ccccc23)cc1 | . | 70* | .
CCOc1ccc(NC(=S)N2C(C)CCCC2C)cc1 (stereo unspecified) | -8 | 102 | 2
COc1ccc(Nc2c(-c3cc(Br)ccc3O)nc3cnccn23)cc1 | -27 | 100 | -2
SMILES | Mtb MenB inh | PV pol inh | Mtb MbtI inh
CN(C)Cc1nc2ccccc2c(=O)n1CC#N | 9 | 113 | 5
CC(C)Cn1cc(NC(=O)N2CCCCCC2)c2ccccc2c1=O | -19 | 101 | 0
Cc1cccc(C(=O)N2CCN(c3ccc(N4CCCCCC4)nn3)CC2)c1 | -9 | 102 | -7
CC(c1n[nH]c(=S)n1Cc1ccccc1)N(C)C (stereo unspecified) | -25 | 98 | 59*
CS/C(=C(/C#N)S(=O)(=O)C(C)C)N1CCCCC1 | -21 | 105 | 13
O=C(Cc1ccccc1)N/N=C/C=C/c1ccco1 | -17 | 95 | 29
CN(C)CCOC(=O)c1ccc2[nH]c3c(c2c1)CSCC3 | 5 | 99 | 50
O=C1C=CC(=O)N1c1cccc2ccccc12 | . | 101 | 89*
CCc1ccc(C(=S)N2CCOCC2)cc1 | 0 | 100 | 26
CCN1CCOC2(O)C=CC(=O)C=C12 (stereo unspecified) | -99 | 101 | 55
COc1ccc(-c2nc(N)s[n+]2-c2ccccc2)cc1 | . | 102 | 98*
CCCc1nnc(N)s1 | . | 104 | 2
CN1CCN(c2ccc(Nc3ccnc4cc(Cl)ccc34)cc2Cl)CC1 | 0 | 89* | .
Fc1ccc(Cn2[nH]nnc2=S)cc1 | -17 | 96 | 69*
Cc1ccc(/C=C2/SC(=O)NC2=S)o1 | -173 | 39 | 61
Cc1nn(CCC(=O)NCc2ccco2)c(C)c1Cl | 16 | 101 | 6
CCCCc1cc(=O)oc2cc(OC(=O)c3ccco3)ccc12 | -9 | 100 | -65
Cc1cc(SCC(N)=O)n2c(nc3ccccc32)c1C#N | -17 | 121 | -6
COc1ccc(/C=C2/C(=N)N3C(SC)=NSC3=NC2=O)cc1 | 10 | 98 | -1
O=C(CSc1ccccc1C(=O)O)NC1CCCc2ccccc21 (stereo unspecified) | . | 104 | -2
O=C(CCCn1sc2ccccc2c1=O)NCCC1=CCCCC1 | 4 | 102 | 94*
O=C1COc2ccc(-c3csc(=Nc4ccc(F)cc4)n3/N=C/c3ccc(O)c(O)c3)cc2N1 | -60 | 83* | 6
